This is an account of results in PubChem BioAssay AID463173 (ICCB-Longwood Screening Facility, Harvard Medical School, 2010).

Screen size: about 52,000 compounds; about 4,300 (8.3%) were called active. Many of the other results were omitted from the sample, so actives are more common in it than they were. Values without a mark were called inactive. Cut-off read from the data, not from the text of the source: active = survival mostly below about 52% (no sharp cut-off); inactive = mostly above about 56%.

The subject of this experiment is DeltatarO mutant. Put plainly: growth inhibition of S. aureus wild type versus tarO mutant, primary screen, teichoic acid synthesis inhibitors, RN4220, OD600 (AID 463173). To be noted: OD600, 18 h, hits give low values, screened at 18.75 µg/mL (by protocol).
Regarding `CCOCCc1nn2c(=O)cc(COC(=O)c3ccccc3NC(=O)CC(C)C)nc2s1`, the survival is 89%.

With `CCOC(=O)c1oc2ccc(S(=O)(=O)n3nc(-c4cc(OC)c(OC)c(OC)c4)cc3N)cc2c1C`, the survival is 73%.

On to `O=c1[nH]c2ccc(N=Cc3ccccc3C(F)(F)F)cc2[nH]1`, for which the survival is 71% (active).

Regarding `CCCCCOc1ccc(/C=C/C(=O)Nc2sc3c(c2C(=O)OCC)CCC3)cc1OC`, the survival was 66%.

With `Cc1ccc(C(=O)c2oc3ccccc3c2NC(=O)COc2ccc(C(C)C)cc2)cc1`, the survival was 73%.

`C=CCc1cccc2cc(NC(C)=O)c(=O)oc12`: the survival was 76%.

For `Cc1ccc(-c2cc(C(=O)NCc3cnn(C)c3)c3cc(Br)ccc3n2)cc1`, the survival was 51%.

For the compound `CCN(CC)c1nn2c(=O)c(C(=O)NCCc3cccc(C)c3)cnc2s1`, the survival was 73%.

For `CCOc1ccccc1NC(=O)c1cc2ccc3cccnc3c2[nH]1`, the survival is 37% (active).

Regarding `Cc1cccc(-c2nc(CCNC(=O)c3ccco3)cs2)c1`, the survival is -5% (active).

Regarding `Cc1ccc(CN(C(=O)COc2cccc([N+](=O)[O-])c2)c2ccccn2)cc1`, the survival was 39% (active).

Take `COc1ccc(C(=O)Nc2cc(NC(=O)c3ccco3)ccc2OC)cc1Cl`: the survival was 54%.

For `Cc1ccc(NC(=O)Cn2c(=O)n(CCc3ccccc3)c(=O)c3c4c(sc32)CCCC4)c(C)c1`, the survival was 92%.

For the compound `CCCSc1nc2sc3c(c2c(=O)n1-c1cccc(Br)c1)CC(C)(C)OC3`, the survival is 61%.

On to `COC(=O)c1ccc([C@H]2Nc3ccc(S(=O)(=O)Nc4ccc(C)cc4)cc3[C@H]3C=CC[C@H]32)cc1`, for which the survival is 60%.

With `Cc1ccc(CNCc2ccc3c(c2)n(C)c(=O)n3C)cc1`, the survival was 92%.

Regarding `CCOC(=O)C1CCCN(C(=O)c2ccc(-n3ccc4ccccc43)s2)C1` (stereo not drawn), the survival is -1% (active).

Take `CCC(C)NC(=O)C1CCN(S(=O)(=O)c2ccc3c(ccn3CC)c2)CC1` (stereo not drawn): the survival is 8% (active).

As to `COc1ccccc1OCC(=O)Nc1ccc(S(=O)(=O)N2CCN(C)CC2)cc1`, the survival is 78%.

With `CCc1ccc(CN(Cc2ccco2)C(=O)c2cc(-c3ccc(Cl)cc3)on2)cc1`, the survival is 75%.

On to `O=C(Cn1nc(Cc2cccnc2)c2ccccc2c1=O)Nc1cccc(C(F)(F)F)c1`, for which the survival was 54%.

In the case of `COc1ccc(NC(=O)C2CCC(CNS(=O)(=O)c3ccc4c(c3)C(C)(C)C(=O)N4C)CC2)cc1` (stereo not drawn), the survival was 54%.

In the case of `O=C(CSc1nnc(NC(=O)Nc2ccccc2)s1)Nc1cccc(F)c1`, the survival is 73%.

Regarding `CC(=O)N1c2ccccc2C(=O)C1N1CCN(c2ccc(F)cc2)CC1` (stereo not drawn), the survival is 94%.

With `COc1ccc(NC(=O)c2c(NC(=O)Cc3ccccc3)sc3c2CCCC3)cc1`, the survival is 124%.

For the compound `COc1ccc(Nc2nnc(-c3cc4cc(Cl)ccc4oc3=O)s2)cc1`, the survival was 81%.

With `CC(=O)c1ccc(Nc2cc(C)nc3nc(Cc4ccccc4)nn23)cc1`, the survival was 64%.

In the case of `CCNc1ccc(-c2nc(-c3ccccn3)no2)cc1[N+](=O)[O-]`, the survival is 60%.

As to `CC(=O)N1CCCC1c1nc2ccccc2n1Cc1ccc(F)cc1` (stereo not drawn), the survival was 85%.

Consider `COc1cccc(CNc2nc3c(-c4cccc(C)c4)nnn3c3ccccc23)c1`, for which the survival was 96%.

As for `CCOc1ccc(C2c3c(-c4cc(C)ccc4O)n[nH]c3C(=O)N2Cc2cccnc2)cc1OCC` (stereo not drawn), the survival was 72%.

`CC(C)c1ccc(-c2noc(SCC(=O)N3CCCCC3)n2)cc1`: the survival is 72%.

In the case of `CCN(CC)C(=O)C1CCN(C(=O)c2cnn(-c3ccccc3)c2-n2cccc2)CC1`, the survival is 83%.

In the case of `CC(C)(C)c1ccc(C(=O)Nc2onc3c2CCCC3)cc1`, the survival was 56%.

In the case of `Cc1ccc(C(=O)Nc2ccc(NC(=O)c3cccs3)cc2)cc1C`, the survival is 66%.

With `CC(C)c1ccc2oc(-c3cc(NC(=O)c4cccs4)ccc3Cl)nc2c1`, the survival was 16% (active).

As for `CC(C)Sc1oc(-c2cccs2)nc1S(=O)(=O)c1ccc(Cl)cc1`, the survival is 66%.

On to `CNC(=O)c1c(-c2ccccc2)oc2ccc(OC)cc12`, for which the survival is 90%.

For `Cc1ccc(S(=O)(=O)Nc2ccc3nc(-c4cccc(Cl)c4)oc3c2)cc1`, the survival is 28% (active).

Take `CC(=O)N1CCc2c(sc3nc(SCC(C)C)n(-c4ccc(F)c(Cl)c4)c(=O)c23)C1`: the survival is 63%.

For the compound `CCOC(=O)c1c(-c2ccc(C)cc2)csc1NC(=O)c1cc(=O)c2cc(C)ccc2o1`, the survival was 42% (active).

On to `Cc1cc(C)n(-c2nnc(Nc3ccc(C(C)C)cc3)c3ccccc23)n1`, for which the survival is 80%.

Take `Cc1cn(C)c(CC(=O)NCc2cccc(Cl)c2)c1C(=O)O`: the survival is 20% (active).

Take `Cc1ccc2c(c1)N(CCC(=O)NCc1ccc(F)cc1)C(=O)CO2`: the survival was 62%.

As to `COc1cccc(/C=N/NC(=O)CSCc2ccccc2)c1O`, the survival is 69%.

In the case of `Cc1nn(-c2ccccc2)c2sc(C(=O)Nc3cccc(Cl)c3)cc12`, the survival is 2% (active).

For the compound `O=C1CCN(C(=O)/C=C/c2ccccc2)c2ccccc21`, the survival is 88%.

For the compound `COc1cc(C2CC(=O)c3c([nH]c(C(=O)OC4CCCC4)c3C)C2)cc(OC)c1OC` (stereo not drawn), the survival was 51% (active).

Regarding `CCCN(C(=O)Cc1c(C(=O)O)[nH]c2ccc(Cl)cc12)c1ccc(OCC)cc1`, the survival was 47% (active).

Consider `Cc1ccc(NC(=O)Cn2nc(-c3ccncc3)ccc2=O)cc1Cl`, for which the survival was 120%.

Turning to `c1ccc2c(c1)[nH]c1nc(NN=C3CCC(=NNc4nnc5c(n4)[nH]c4ccccc45)CC3)nnc12`, the survival was 93%.

Regarding `Cc1ccc(CNC(=O)Cc2csc3ccccc23)cc1`, the survival is 93%.

Turning to `Cc1ccc2c(=O)cc(C(=O)Nc3c(C)cccc3C)oc2c1`, the survival was 44% (active).

On to `Cn1c(C(=O)NCCc2ccccc2)cc2cc(S(=O)(=O)N3CCCCC3)ccc21`, for which the survival is 94%.

Take `Cc1ccc(-n2ncc(C(=O)NCCN3CCC(Cc4ccccc4)CC3)c2C2CCN(C(=O)OC(C)(C)C)CC2)cc1`: the survival was 98%.

For `Cc1cc(C)cc(NS(=O)(=O)c2cc3[nH]c(=O)c(=O)[nH]c3cc2C)c1`, the survival was 87%.

On to `COc1ccc(NC(=O)C(C)Sc2nc(C)cc(=O)[nH]2)cc1` (stereo not drawn), for which the survival is 101%.

On to `CCOc1cc(C2c3c(oc4ccccc4c3=O)C(=O)N2Cc2ccc3c(c2)OCO3)ccc1O` (stereo not drawn), for which the survival is 81%.

`Cc1ccc(-n2nc(C(=O)N3CCN(c4cccc(C(F)(F)F)c4)CC3)c3c4ccccc4n(C)c3c2=O)cc1`: the survival was 95%.

As to `O=S(=O)(Nc1nc2n(n1)C(c1ccc(F)cc1)C=C(c1ccc(Cl)cc1)N2)c1ccccc1` (stereo not drawn), the survival was 42% (active).

`CC(C)CCNC(=O)c1cc2sccc2n1Cc1ccc(F)cc1`: the survival was 87%.

Regarding `Cc1ccc(N2CC(c3nnc(Cc4ccc(Cl)cc4)o3)CC2=O)cc1` (stereo not drawn), the survival was 48%.

Regarding `Cc1ccc(Cn2c(=O)n(-c3ccccc3)c(=O)c3ccc(C(=O)NCc4ccco4)cc32)cc1`, the survival was 75%.
